Source: PubChem BioAssay AID1529 (NMMLSC, 2009)
Out of some 290,000 compounds screened, about 4,200 (1.4%) were called active. Only a selection was taken, and actives are over-represented in it overall. Values without a mark were called inactive.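 Rule for the calls: active = binding response more than 3 SD above or below the average of its plate-row segment, actives on both sides; inconclusive = wells at one plate position flagged as instrument error; inactive = the rest.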

The compounds below were run against Mitogen-activated protein kinase kinase kinase 3 (Homo sapiens) (UniProt Q99759) (assay: compounds raising or lowering MEK5 association with MEKK3 PB1 – biochemical, wildtype MEKK3, multiplex bead flow cytometry, Alexa488-MEK5, primary screen (AID 1529;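 note: Alexa488 bead fluorescence after subtracting the streptavidin-only scavenger bead signal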)). Conditions: bead-based flow cytometry, Alexa488-MEK5 binding to MEKK3; at 10 µM; actives lie on both sides; 0 = blocked by unlabeled MEK5, 100 = vehicle.
Chain of Mitogen-activated protein kinase kinase kinase 3 (Homo sapiens) (Q99759 whole entry, looked up): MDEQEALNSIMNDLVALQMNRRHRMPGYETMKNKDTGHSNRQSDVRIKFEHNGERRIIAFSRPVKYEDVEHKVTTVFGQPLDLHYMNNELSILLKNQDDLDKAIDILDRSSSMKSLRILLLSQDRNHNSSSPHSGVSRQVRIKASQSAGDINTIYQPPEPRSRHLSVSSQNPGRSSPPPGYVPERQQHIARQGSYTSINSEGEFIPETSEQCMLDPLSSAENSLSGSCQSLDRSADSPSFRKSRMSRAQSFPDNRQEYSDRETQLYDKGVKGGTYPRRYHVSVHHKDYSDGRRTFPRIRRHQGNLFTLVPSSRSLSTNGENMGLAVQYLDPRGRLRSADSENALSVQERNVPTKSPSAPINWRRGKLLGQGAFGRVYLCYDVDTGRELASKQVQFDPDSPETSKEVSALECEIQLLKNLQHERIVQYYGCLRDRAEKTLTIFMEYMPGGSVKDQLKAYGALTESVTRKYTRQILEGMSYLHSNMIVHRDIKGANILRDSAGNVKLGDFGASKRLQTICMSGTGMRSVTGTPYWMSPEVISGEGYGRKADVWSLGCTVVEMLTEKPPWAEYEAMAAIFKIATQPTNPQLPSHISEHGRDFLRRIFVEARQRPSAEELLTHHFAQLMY

CC(=O)N(c1ccc2oc(=O)sc2c1)S(=O)(=O)c1ccc(C)cc1 and CCNS(=O)(=O)c1ccc(CCC(=O)N2CCN(c3cc(Cl)ccc3C)CC2)cc1 are the same in binding response (% of control): 103% for the first, 103% for the second.

Compared with CN(Cc1ccccc1)C(=O)c1ccc(COc2ccccc2)cc1, Cc1onc(-c2ccccc2Cl)c1C(=O)NCCn1ccc2ccccc21 is lower in binding response (% of control): 109% for the first, 98% for the second.

Compared with COc1cc(OC)cc(C(=O)OCC(=O)Nc2sccc2C(N)=O)c1, Cc1cccc(OCC(=O)Nc2ccc(C(=O)O)cc2NC(=O)COc2cccc(C)c2)c1 is higher in binding response (% of control): 97% for the first, 105% for the second.

Going from c1ccc(-n2nnnc2-c2cccnc2)cc1 to Clc1ccc(-n2nnnc2-c2cnc(-c3ccccn3)nc2-c2cccs2)cc1, the binding response (% of control) falls from 108% to 100%.

Going from C=CCN1C(=NC(=O)COc2ccccc2)SC2CS(=O)(=O)CC21 (configuration not stated) to CCOC(=O)N1CCN(C(=O)Cn2cnc3ccccc3c2=O)CC1, the binding response (% of control) falls from 102% to 99%.

Going from CCOC(=O)N1CCN(C(=O)c2n[nH]c(=O)c3ccccc23)CC1 to O=C(CN1CCN(Cc2ccccc2)CC1)Nc1ccc(F)c(F)c1, the binding response (% of control) rises from 100% to 104%.

First: O=C(Nc1ccc(S(=O)(=O)N2CCCCCC2)cc1)c1c(F)cccc1F
Second: COc1ccc(S(=O)(=O)N2CCOC2CNC(=O)C(=O)NCc2ccc(F)cc2)cc1 (configuration not stated)
The binding response (% of control) of the first is higher: 101% for the first, 98% for the second.

First: CC1(c2nnc(-c3ccncc3)o2)CC(c2cccnc2)=NO1 (configuration not stated)
Second: O=C(OCc1cc2ccccc2[nH]c1=O)c1cccnc1
The binding response (% of control) of the first is lower: 101% for the first, 109% for the second.

Compared with Cc1cccc(N2CCN(S(=O)(=O)c3ccc(-c4cc(C)no4)s3)CC2C)c1 (configuration not stated), Cc1[nH]c2ccccc2c1C(=O)COC(=O)c1c(-c2ccccc2)noc1C is higher in binding response (% of control): 97% for the first, 108% for the second.

First: O=C(NCCCN1CCCCC1)C1CCCN(c2ncnc3c2nc2n3CCCCC2)C1 (configuration not stated)
Second: Cc1nc(SCC(=O)NC2CCCC2)[nH]c(=O)c1C
The binding response (% of control) of the first is lower: 94% for the first, 101% for the second.

O=C(CCN1CCN(C/C=C/c2ccccc2)CC1)Nc1ccccc1Cl and C=CCOc1ccc(/C=C2/C(=O)ON=C2C)cc1OCC are the same in binding response (% of control): 104% for the first, 104% for the second.

Cc1cc(=O)[nH]c(SCc2cc(Cl)ccc2OC(F)F)n1 was tested, and the binding response (% of control) was 103%.

For FC(F)(F)c1nc(-c2ccccc2)ncc1-c1nnnn1-c1ccccc1, the binding response (% of control) was 48% [inhibitor] (active).
For CCOC(=O)N1CCN(CC(=O)n2c(C)c(C)c3ccccc32)CC1, the binding response (% of control) was 124% (active).
For Cc1onc(-c2ccccc2Cl)c1C(=O)OCC(=O)c1ccccc1, the binding response (% of control) was 1% [inhibitor] (active).
For O=C(OCc1cc(Cl)ccc1OC(F)F)c1cccnc1, the binding response (% of control) was 146% (active).
